Experiment [1] deals with Acetylcholinesterase (Homo sapiens) (UniProt P22303). Description: Acetylcholinesterase (AChE) small molecule antagonists: colormetric cell-based qHTS assay (AID 1347395). Also: nearly all actives have a fitted effect of over 30% in size. Also: potency is read from the fitted curve at half-maximal effect. The gist of the method:
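AChE inhibition read colorimetrically via DTNB–thiocholine in SH-SY5Y cells. Compound 30 min, substrate 90 min, both 37 C.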

The target is the same in experiment [2]. The experiment is described as follows: Acetylcholinesterase (AChE) small molecule antagonists: enzyme-based qHTS assay (AID 1347397). Also: nearly all actives have a fitted effect of over 55% in size. Also: potency is read from the fitted curve at half-maximal effect. Particulars: Potency: AChE enzyme activity inhibition; outcome: AChE enzyme activity inhibition. The essentials: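 rhAChE 50 mU/mL (dispensed) + cpd or DMSO, 30 min RT; add DTNB/acetylthiocholine cocktail, 10 min RT; colorimetric thiocholine readout. qHTS, 1536-well format.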
A general note: Quantitative high-throughput screening tests each substance at several concentrations.

For experiment [3] the target is unchanged. The experiment is described as follows: Acetylcholinesterase (AChE) small molecule antagonists: fluorescence cell-based qHTS assay (AID 1347398). Also: nearly all actives have a fitted effect of over 50% in size. Also: potency is read from the fitted curve at half-maximal effect. Particulars: Potency: AChE activity; outcome: AChE activity. The essentials: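 Read-out is Thiolite Green fluorescence at Ex/Em = 490/520 nm, formed by reaction with thiocholine released when cellular AChE in SH-SY5Y cells hydrolyzes acetylthiocholine. Compounds were preincubated 30 min at 37 C before substrate.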

Experiment [4] shares this target. Description: Acetylcholinesterase (AChE) small molecule antagonists: enzyme-based qHTS assay with human liver microsomes (AID 1347399). Also: nearly all actives have a fitted effect of over 60% in size. The following applies: Potency: qHTS inhibition; outcome: qHTS inhibition. The gist of the method: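 Recombinant human AChE (50 mU/mL in the enzyme mix) and human liver microsomes (0.25 mg/mL final) were preincubated with compound and NADPH (0.25 mg/mL final) for 30 min at 37 C. Acetylthiocholine/DTNB was then added; thiocholine was read colorimetrically after 10 min at room temperature.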

Experiment [5] in a line: qHTS assay for small molecule agonists of the p53 signaling pathway (AID 651631). Also: nearly all actives have a fitted effect of over 15% in size. The essentials:
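We treat p53RE-bla HCT-116 cells with compounds for 16 h at 37 °C, add LiveBLAzer B/G FRET substrate for 2 h at room temperature, and measure fluorescence intensity.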

In experiment [6] the target is Glucocorticoid receptor (Homo sapiens) (UniProt P04150). Description: qHTS assay to identify small molecule antagonists of the glucocorticoid receptor (GR) signaling pathway (AID 720692; active = well fitted inhibition curve with a large enough effect in the signal ratio in the repeat runs, not every such curve was filed as active; the % refers to the signal ratio). The gist of the method: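 Fluorescence from cleaved LiveBLAzer B/G FRET substrate reports GRE-driven beta-lactamase in HeLa cells; compounds are tested against 5 nM dexamethasone (final) over 18 h at 37 C, substrate incubation 2 h at room temperature.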
Chain of Glucocorticoid receptor (Homo sapiens) (P04150 whole entry, looked up): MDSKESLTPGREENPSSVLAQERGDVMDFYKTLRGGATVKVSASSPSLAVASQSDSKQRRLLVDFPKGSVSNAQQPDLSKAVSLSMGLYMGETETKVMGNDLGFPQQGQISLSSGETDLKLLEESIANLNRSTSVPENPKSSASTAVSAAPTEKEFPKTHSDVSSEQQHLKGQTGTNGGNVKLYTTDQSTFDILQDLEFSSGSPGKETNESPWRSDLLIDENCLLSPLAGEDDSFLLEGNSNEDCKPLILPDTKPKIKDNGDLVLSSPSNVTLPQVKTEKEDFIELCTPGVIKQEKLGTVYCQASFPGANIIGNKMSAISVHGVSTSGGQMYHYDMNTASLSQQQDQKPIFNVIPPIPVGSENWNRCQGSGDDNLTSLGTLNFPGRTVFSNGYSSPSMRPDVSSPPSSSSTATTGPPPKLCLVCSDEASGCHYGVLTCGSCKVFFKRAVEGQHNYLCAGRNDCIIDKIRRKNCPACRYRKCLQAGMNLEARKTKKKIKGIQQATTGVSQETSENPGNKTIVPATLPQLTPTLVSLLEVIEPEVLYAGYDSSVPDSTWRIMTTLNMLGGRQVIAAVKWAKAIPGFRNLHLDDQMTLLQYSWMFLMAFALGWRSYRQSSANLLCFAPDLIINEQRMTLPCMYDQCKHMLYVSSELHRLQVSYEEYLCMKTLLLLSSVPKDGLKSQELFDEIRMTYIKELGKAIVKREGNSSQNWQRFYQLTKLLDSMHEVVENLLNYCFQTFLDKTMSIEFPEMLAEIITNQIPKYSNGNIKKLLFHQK

In experiment [7] the target is Aryl hydrocarbon receptor (Homo sapiens) (UniProt P35869). The experiment is described as follows: qHTS assay to identify small molecule that activate the aryl hydrocarbon receptor (AhR) signaling pathway (AID 743085; active = well fitted activation curve with a large enough effect in the repeat runs;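 also: HG2L7.5c1 human HepG2 liver cells with stably integrated DRE-driven firefly reporter; series mostly up to about 70 µM; nearly all actives have a fitted effect of over 15% in size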). The essentials:
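AhR agonist activity is inferred from enhanced light output of a DRE-controlled firefly luciferase reporter in HepG2 cells, measured with ONE-Glo following 24 h treatment at 37C.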

Molecules are shown by their SMILES. “And” between values parts separate entries of the source, which are not always exact repeats. Equal values may be shown once. A number with no mark means an inactive call. Results filed as inconclusive are left out. The source made the active and inactive calls. Unless noted, calls follow the shape of the full dose curve.

From PubChem BioAssay (Tox21) come the findings set out here.
% is scaled to controls: 0 for no effect and ±100 for the full control effect.

Chain of Acetylcholinesterase (Homo sapiens) (P22303 whole entry, looked up): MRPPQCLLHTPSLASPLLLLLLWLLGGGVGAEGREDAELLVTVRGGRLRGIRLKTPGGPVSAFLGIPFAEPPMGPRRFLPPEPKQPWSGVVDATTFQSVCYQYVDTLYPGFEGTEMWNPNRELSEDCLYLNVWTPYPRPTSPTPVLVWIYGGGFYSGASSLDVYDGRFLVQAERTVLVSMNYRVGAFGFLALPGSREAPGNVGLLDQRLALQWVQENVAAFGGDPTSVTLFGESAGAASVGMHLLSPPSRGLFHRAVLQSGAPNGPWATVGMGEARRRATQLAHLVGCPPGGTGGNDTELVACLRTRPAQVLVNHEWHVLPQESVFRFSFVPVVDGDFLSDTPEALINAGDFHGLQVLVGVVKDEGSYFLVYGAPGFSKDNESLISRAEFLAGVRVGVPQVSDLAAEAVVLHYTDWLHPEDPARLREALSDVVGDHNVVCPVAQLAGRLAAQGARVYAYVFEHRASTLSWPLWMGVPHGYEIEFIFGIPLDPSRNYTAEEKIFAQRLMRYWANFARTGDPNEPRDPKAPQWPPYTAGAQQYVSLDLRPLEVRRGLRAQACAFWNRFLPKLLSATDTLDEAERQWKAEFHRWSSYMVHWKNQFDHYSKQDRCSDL
Chain of Aryl hydrocarbon receptor (Homo sapiens) (P35869 whole entry, looked up): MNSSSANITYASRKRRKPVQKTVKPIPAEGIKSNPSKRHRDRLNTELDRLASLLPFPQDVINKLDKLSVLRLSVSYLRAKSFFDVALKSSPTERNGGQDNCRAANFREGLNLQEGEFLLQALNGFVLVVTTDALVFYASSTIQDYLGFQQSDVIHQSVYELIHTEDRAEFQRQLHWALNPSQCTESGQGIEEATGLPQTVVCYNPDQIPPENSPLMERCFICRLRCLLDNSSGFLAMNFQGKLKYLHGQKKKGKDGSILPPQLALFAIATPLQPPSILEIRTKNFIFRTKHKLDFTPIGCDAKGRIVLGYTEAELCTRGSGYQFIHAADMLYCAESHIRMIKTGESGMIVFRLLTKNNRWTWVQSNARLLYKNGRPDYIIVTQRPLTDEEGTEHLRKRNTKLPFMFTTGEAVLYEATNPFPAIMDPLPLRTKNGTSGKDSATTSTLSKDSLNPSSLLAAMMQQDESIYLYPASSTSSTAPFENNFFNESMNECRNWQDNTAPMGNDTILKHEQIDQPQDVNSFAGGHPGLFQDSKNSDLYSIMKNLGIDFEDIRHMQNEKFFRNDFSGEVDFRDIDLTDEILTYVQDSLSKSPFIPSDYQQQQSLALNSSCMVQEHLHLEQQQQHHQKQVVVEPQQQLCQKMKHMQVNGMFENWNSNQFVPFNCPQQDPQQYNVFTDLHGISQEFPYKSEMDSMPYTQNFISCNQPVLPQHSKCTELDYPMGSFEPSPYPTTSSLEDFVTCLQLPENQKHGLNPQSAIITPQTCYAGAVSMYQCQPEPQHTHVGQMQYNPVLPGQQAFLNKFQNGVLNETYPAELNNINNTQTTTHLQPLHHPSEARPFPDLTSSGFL

With `O=C(N[C@H](CO)[C@H](O)c1ccc([N+](=O)[O-])cc1)C(Cl)Cl`, the Potency entry in experiment [1], in experiment [2], in experiment [3] and in experiment [4] was “inactive” in each case.

`COc1ccc(CCC(=O)c2c(O)cc(O[C@@H]3O[C@H](CO)[C@@H](O)[C@H](O)[C@H]3O[C@@H]3O[C@@H](C)[C@H](O)[C@@H](O)[C@H]3O)cc2O)cc1O`: the Potency result in experiment [1], in experiment [2], in experiment [3] and in experiment [4] was “inactive” each time.

Take `CC(C)=CCC/C(C)=C/C#N`: the Potency entry in experiment [1], in experiment [2], in experiment [3] and in experiment [4] was “inactive” throughout.

Turning to `Cn1c(=O)c2c(ncn2CC(=O)O)n(C)c1=O`, the Potency result in experiment [1], in experiment [2], in experiment [3] and in experiment [4] was “inactive” in each case.

For the compound `C[C@@H]1C[C@H]2[C@@H]3CCC4=CC(=O)C=C[C@]4(C)[C@@]3(F)[C@@H](O)C[C@]2(C)[C@@]1(O)C(=O)CO`, the Potency result in experiment [1], in experiment [2], in experiment [3] and in experiment [4] was “inactive” in each case.

Take `CC1(C)O[C@@H]2C[C@H]3[C@@H]4CCC5=CC(=O)CC[C@]5(C)[C@@]4(F)[C@@H](O)C[C@]3(C)[C@]2(C(=O)CCl)O1`: the Potency result in experiment [1], in experiment [2], in experiment [3] and in experiment [4] was “inactive” in each case.

For the compound `COC(=O)/C=C(/C)N`, the Potency entry in experiment [1], in experiment [2], in experiment [3] and in experiment [4] was “inactive” in each case.

For `CC[N+](C)(CC)CCOC(=O)C(O)(c1ccccc1)C1CCCCC1` (stereo not drawn), the Potency entry in experiment [1], in experiment [2], in experiment [3] and in experiment [4] was “inactive” each time.

Regarding `CCOc1ccc(NC(=O)OC(C)C)cc1OCC`, the Potency result in experiment [1], in experiment [2], in experiment [3] and in experiment [4] was “inactive” throughout.

Take `OC1(c2ccc(Cl)cc2)CCNCC1`: the Potency entry in experiment [1], in experiment [2], in experiment [3] and in experiment [4] was “inactive” throughout.

With `Cc1cc(O)c2c(O)c3c(O)cccc3cc2c1`, the Potency result in experiment [1], in experiment [2], in experiment [3] and in experiment [4] was “inactive” each time.

For `COc1ccc2cccc(CCNC(C)=O)c2c1`, the Potency entry in experiment [1], in experiment [2], in experiment [3] and in experiment [4] was “inactive” in each case.

On to `CC(O)COC(C)(C)C` (stereo not drawn), for which the Potency entry in experiment [1], in experiment [2], in experiment [3] and in experiment [4] was “inactive” in each case.

For the compound `COc1cc(-c2ccc(N=C=O)c(OC)c2)ccc1N=C=O`, the Potency entry in experiment [1], in experiment [2], in experiment [3] and in experiment [4] was “inactive” in each case.

For `C=CC(=C)CC/C=C(\C)CCC=C(C)C`, the activity, negative = inhibition in experiment [1] is -2.99% [at 23.6 µM]. The activity change, negative = inhibition was 0.554% [at 23.6 µM] in experiment [2], -5.88% [at 23.8 µM] in experiment [3] and -0.162% [at 23.6 µM] in experiment [4].

Turning to `O=Cc1ccc(F)cc1`, the Potency entry in experiment [1], in experiment [2], in experiment [3] and in experiment [4] was “inactive” each time.

Regarding `O=C(Nc1ccc(Oc2ccc(Cl)cc2)c(Cl)c1)c1cc(I)cc(I)c1O`, the Potency result in experiment [1], in experiment [2], in experiment [3] and in experiment [4] was “inactive” throughout.

With `Cc1ccc(N/N=c2\c(=O)cc/c(=N\Nc3ccc(S(=O)(=O)O)cc3)c2=O)c(C)c1`, the Potency entry in experiment [1], in experiment [2], in experiment [3] and in experiment [4] was “inactive” in each case.

For the compound `CCOC(=O)C(C)O` (stereo not drawn), the Potency result in experiment [1], in experiment [2], in experiment [3] and in experiment [4] was “inactive” in each case.

Turning to `CCC(=O)CC`, the Potency result in experiment [1], in experiment [2], in experiment [3] and in experiment [4] was “inactive” each time.

With `CC(O)C1CCCCC1` (stereo not drawn), the Potency result in experiment [1], in experiment [2], in experiment [3] and in experiment [4] was “inactive” each time.

Regarding `NCCCNCCSP(=O)(O)O`, the activity, negative = inhibition in experiment [1] is 2.88% [at 10.5 µM]. The activity change, negative = inhibition was -0.97% [at 10.5 µM] in experiment [2], 1.49% [at 10.5 µM] in experiment [3] and 5.32% [at 10.5 µM] in experiment [4].

In the case of `CCN(CC)CCCC(C)Nc1ccnc2cc(Cl)ccc12` (stereo not drawn), the Potency in experiment [1] is 9.52 µM (active); in experiment [3], 3.79 µM (active). Moreover, the activity change, negative = inhibition in experiment [2] is -3.67% [at 10.5 µM]; in experiment [4], -0.628% [at 10.5 µM] and -0.0844% [at 23.6 µM].

In the case of `CC(C)(C)c1cc(CCC(=O)NCCCCCCNC(=O)CCc2cc(C(C)(C)C)c(O)c(C(C)(C)C)c2)cc(C(C)(C)C)c1O`, the Potency entry in experiment [1], in experiment [2], in experiment [3] and in experiment [4] was “inactive” in each case.

Turning to `CCC(=O)OC/C=C(\C)CCC=C(C)C`, the Potency entry in experiment [1], in experiment [2], in experiment [3] and in experiment [4] was “inactive” in each case.

For the compound `CN(C)c1ccc(SC#N)cc1`, the Potency entry in experiment [1], in experiment [2], in experiment [3] and in experiment [4] was “inactive” each time.

For `CCc1ccc(C)nc1`, the Potency entry in experiment [1], in experiment [2], in experiment [3] and in experiment [4] was “inactive” in each case.

For `CN(C)CCOC1=Cc2ccccc2Sc2ccc(Cl)cc21`, the Potency result in experiment [1], in experiment [2] and in experiment [4] was “inactive” throughout.

Consider `C1=C\CC/C=C\CC/C=C\CC/1`, for which the Potency entry in experiment [5], in experiment [6], in experiment [1], in experiment [2], in experiment [3] and in experiment [4] was “inactive” each time.

As to `Cc1cc(C(C#N)c2ccc(Cl)cc2)c(Cl)cc1NC(=O)c1cc(I)cc(I)c1O` (stereo not drawn), the compound was classed as inactive in experiment [7]. Also, the Potency result in experiment [1], in experiment [2], in experiment [3] and in experiment [4] was “inactive” each time.

For `CCCOc1sc(C(=O)N2CCC(c3cc(CN)ccc3F)CC2)c(C)c1Br`, the Potency entry in experiment [1] and in experiment [4] was “inactive” in each case. Moreover, the Potency in experiment [2] was 73 µM (active).

With `CN1CC(=O)N2[C@H](c3ccc4c(c3)OCO4)c3[nH]c4ccccc4c3C[C@@H]2C1=O`, the Potency in experiment [1] was 27.5 µM (active). Also, the Potency result in experiment [2] and in experiment [4] was “inactive” each time.
